# Measurements reported in the supplement of paper PMC12067093, “Discovery and optimisation of a covalent ligand for TRIM25 and its application to targeted protein ubiquitination” (Chemical Science, 2025).
# About 21,000 targets were measured; listed, in parts, are those with the largest changes and a random draw of the rest.
# Biological target: SLTM_Q9NWH9_107_KHEADELSGDASVEDDAFIKDCELENQEAHEQDGNDELK (UniProt Q9NWH9)
# Test: probe-labelled cysteine peptide fold change vs DMSO (competition) (log2 fold change); higher = less target engagement (more negative = stronger competition)
# Details: THP-1, incubation time: 4 h
# 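Also: competitive profiling in live THP-1 cells: cysteine peptides tagged with an iodoacetamide desthiobiotin (IA-DTB) probe, intensity after compound treatment relative to DMSO-treated cells.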
# Sequence of UniProt Q9NWH9 (Q9NWH9 whole entry, looked up): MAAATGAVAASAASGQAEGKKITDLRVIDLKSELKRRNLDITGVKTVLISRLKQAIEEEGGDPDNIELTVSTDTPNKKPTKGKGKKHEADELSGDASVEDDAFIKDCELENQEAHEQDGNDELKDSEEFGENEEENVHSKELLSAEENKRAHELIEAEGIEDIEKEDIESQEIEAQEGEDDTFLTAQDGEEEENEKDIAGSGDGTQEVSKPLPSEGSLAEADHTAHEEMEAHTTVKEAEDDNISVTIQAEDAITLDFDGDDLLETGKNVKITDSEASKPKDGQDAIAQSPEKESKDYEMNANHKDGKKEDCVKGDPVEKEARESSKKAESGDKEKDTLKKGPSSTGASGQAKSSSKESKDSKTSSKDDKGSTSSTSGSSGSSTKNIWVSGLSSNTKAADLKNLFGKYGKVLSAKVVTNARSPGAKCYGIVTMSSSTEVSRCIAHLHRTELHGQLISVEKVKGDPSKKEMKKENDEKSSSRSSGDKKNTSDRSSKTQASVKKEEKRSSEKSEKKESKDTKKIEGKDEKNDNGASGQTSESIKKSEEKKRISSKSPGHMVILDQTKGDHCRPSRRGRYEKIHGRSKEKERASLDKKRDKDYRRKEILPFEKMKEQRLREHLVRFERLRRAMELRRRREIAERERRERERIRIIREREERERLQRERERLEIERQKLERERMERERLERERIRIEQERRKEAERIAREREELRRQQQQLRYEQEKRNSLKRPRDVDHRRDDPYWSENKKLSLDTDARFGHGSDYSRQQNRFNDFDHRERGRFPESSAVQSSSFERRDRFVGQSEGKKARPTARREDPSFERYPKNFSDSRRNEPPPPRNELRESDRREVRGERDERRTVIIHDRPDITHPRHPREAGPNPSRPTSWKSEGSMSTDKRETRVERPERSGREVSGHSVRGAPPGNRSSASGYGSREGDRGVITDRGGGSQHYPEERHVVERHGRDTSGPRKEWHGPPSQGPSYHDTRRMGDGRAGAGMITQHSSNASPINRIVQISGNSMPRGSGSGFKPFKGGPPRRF
structure (smiles),measurement,setting,value
Cc1cc(C(=O)N2CCCN(C(=O)CCl)CC2)ccc1-c1ccccc1 [compound 10],probe-labelled cysteine peptide fold change,10 µM,0.0217
same,probe-labelled cysteine peptide fold change,50 µM,-1.37
